Values without a mark were called inactive. Activity calls are given as the source filed them.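 How the source made its calls: active means normalized viability below 100% at a tested concentration; inactive means the rest.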
test: ovarian cancer cell viability with rucaparib, profiling panel, oncology-focused library, rucaparib conditional (AID 1508598); details: patient-derived ovarian cancer cells, CellTiter-Glo viability, 144 h; at 0.00122 µM; OCI-C5x cells; without rucaparib; hits give low values

Compound	viability
O=c1[nH]c(=O)n([C@@H]2C[C@H](O)[C@@H](CO)O2)cc1F	117%
COc1cccc2c1C(=O)c1c(O)c3c(c(O)c1C2=O)C[C@@](O)(C(C)=O)C[C@H]3O[C@H]1C[C@H](N)[C@H](O)[C@H](C)O1	101%
C[C@]12CC[C@H]3c4ccc(O)cc4CC[C@H]3[C@@H]1CC[C@H]2O	111%
CC1=C(/C=C/C(C)=C\C=C\C(C)=C/C(=O)O)C(C)(C)CCC1	105%
CC(C)CC(CC(=O)NO)C(=O)N[C@@H](Cc1ccc2ccccc2c1)C(=O)N[C@@H](C)C(=O)NCCN (stereo partly specified)	110%
COc1cccc2c1C(=O)c1c(O)c3c(c(O)c1C2=O)C[C@@](O)(C(=O)CO)C[C@H]3O[C@H]1C[C@H](N)[C@@H](O)[C@H](C)O1	106%
COc1ccc(C2=N[C@H](c3ccc(Cl)cc3)[C@@H](c3ccc(Cl)cc3)N2C(=O)N2CCNC(=O)C2)c(OC(C)C)c1	101%
CO[C@H]1C[C@H]2CC[C@@H](C)[C@@](O)(O2)C(=O)C(=O)N2CCCC[C@H]2C(=O)O[C@H]([C@H](C)C[C@@H]2CC[C@H](OC(=O)C(C)(CO)CO)[C@H](OC)C2)CC(=O)[C@H](C)/C=C(\C)[C@@H](O)[C@@H](OC)C(=O)[C@H](C)C[C@H](C)/C=C/C=C/C=C/1C	95.7% (active)
O=C(O)c1cc(I)ccc1NC(=O)[C@H](Cc1ccccc1)NCc1ccccc1	111%
Nc1ncn([C@@H]2O[C@H](CO)[C@@H](O)[C@@H]2O)c(=O)n1	132%
CO[C@H]1C[C@@H]2CC[C@@H](C)[C@@](O)(O2)C(=O)C(=O)N2CCCC[C@H]2C(=O)O[C@H]([C@H](C)C[C@@H]2CC[C@@H](O)[C@H](OC)C2)CC(=O)[C@H](C)/C=C(\C)[C@@H](O)[C@H](OC)C(=O)[C@H](C)C[C@H](C)/C=C/C=C/C=C/1C	102%
CC(=O)OCC(=O)[C@]1(O)[C@H](C)C[C@H]2[C@@H]3CCC4=CC(=O)C=C[C@]4(C)[C@]3(F)[C@H](O)C[C@@]21C	125%
CC[C@]1(O)C[C@@H]2CN(CCc3c([nH]c4ccccc34)[C@@](C(=O)OC)(c3cc4c(cc3OC)N(C=O)[C@H]3[C@@](O)(C(=O)OC)[C@H](OC(C)=O)[C@]5(CC)C=CCN6CC[C@@]43[C@@H]65)C2)C1	106%
C[C@@]12CC[C@H]3c4ccc(O)cc4C[C@@H](CCCCCCCCCS(=O)CCCC(F)(F)C(F)(F)F)[C@H]3[C@@H]1CC[C@@H]2O (stereo partly specified)	98.6% (active)
CC(=O)O[C@@]1(C(C)=O)CC[C@H]2[C@@H]3C[C@H](C)C4=CC(=O)CC[C@]4(C)[C@@H]3CC[C@@]21C	120%
CC(=O)O[C@]12CO[C@@H]1C[C@H](O)[C@]1(C)C(=O)[C@H](O)C3=C(C)[C@H](OC(=O)[C@H](O)[C@@H](NC(=O)OC(C)(C)C)c4ccccc4)C[C@](O)([C@H](OC(=O)c4ccccc4)C21)C3(C)C (stereo partly specified)	76% (active)
CCC1=CC2CN(C1)Cc1c([nH]c3ccccc13)[C@@](C(=O)OC)(c1cc3c(cc1OC)N(C)[C@H]1[C@@](O)(C(=O)OC)[C@H](OC(C)=O)[C@]4(CC)C=CCN5CC[C@@]31[C@H]54)C2 (stereo partly specified)	70.1% (active)
CC(=O)O[C@H]1C(=O)[C@@]2(C)C([C@H](OC(=O)c3ccccc3)[C@]3(O)C[C@H](OC(=O)[C@H](O)[C@@H](NC(=O)c4ccccc4)c4ccccc4)C(C)=C1C3(C)C)[C@]1(OC(C)=O)CO[C@@H]1C[C@H]2O (stereo partly specified)	121%

same assay, conditions: patient-derived ovarian cancer cells, CellTiter-Glo viability, 144 h; at 0.00122 µM; OCI-P5x cells; with rucaparib 20 µM; hits give low values; 100% = cells with rucaparib alone

Compound	viability
O=c1[nH]c(=O)n([C@@H]2C[C@H](O)[C@@H](CO)O2)cc1F	65.1% (active)
COc1cccc2c1C(=O)c1c(O)c3c(c(O)c1C2=O)C[C@@](O)(C(C)=O)C[C@H]3O[C@H]1C[C@H](N)[C@H](O)[C@H](C)O1	99.8% (active)
C[C@]12CC[C@H]3c4ccc(O)cc4CC[C@H]3[C@@H]1CC[C@H]2O	101%
CC1=C(/C=C/C(C)=C\C=C\C(C)=C/C(=O)O)C(C)(C)CCC1	78.9% (active)
CC(C)CC(CC(=O)NO)C(=O)N[C@@H](Cc1ccc2ccccc2c1)C(=O)N[C@@H](C)C(=O)NCCN (stereo partly specified)	88.9% (active)
COc1cccc2c1C(=O)c1c(O)c3c(c(O)c1C2=O)C[C@@](O)(C(=O)CO)C[C@H]3O[C@H]1C[C@H](N)[C@@H](O)[C@H](C)O1	103%
COc1ccc(C2=N[C@H](c3ccc(Cl)cc3)[C@@H](c3ccc(Cl)cc3)N2C(=O)N2CCNC(=O)C2)c(OC(C)C)c1	93.4% (active)
CO[C@H]1C[C@H]2CC[C@@H](C)[C@@](O)(O2)C(=O)C(=O)N2CCCC[C@H]2C(=O)O[C@H]([C@H](C)C[C@@H]2CC[C@H](OC(=O)C(C)(CO)CO)[C@H](OC)C2)CC(=O)[C@H](C)/C=C(\C)[C@@H](O)[C@@H](OC)C(=O)[C@H](C)C[C@H](C)/C=C/C=C/C=C/1C	77.3% (active)
O=C(O)c1cc(I)ccc1NC(=O)[C@H](Cc1ccccc1)NCc1ccccc1	107%
Nc1ncn([C@@H]2O[C@H](CO)[C@@H](O)[C@@H]2O)c(=O)n1	102%
CO[C@H]1C[C@@H]2CC[C@@H](C)[C@@](O)(O2)C(=O)C(=O)N2CCCC[C@H]2C(=O)O[C@H]([C@H](C)C[C@@H]2CC[C@@H](O)[C@H](OC)C2)CC(=O)[C@H](C)/C=C(\C)[C@@H](O)[C@H](OC)C(=O)[C@H](C)C[C@H](C)/C=C/C=C/C=C/1C	91.5% (active)
CC(=O)OCC(=O)[C@]1(O)[C@H](C)C[C@H]2[C@@H]3CCC4=CC(=O)C=C[C@]4(C)[C@]3(F)[C@H](O)C[C@@]21C	105%
CC[C@]1(O)C[C@@H]2CN(CCc3c([nH]c4ccccc34)[C@@](C(=O)OC)(c3cc4c(cc3OC)N(C=O)[C@H]3[C@@](O)(C(=O)OC)[C@H](OC(C)=O)[C@]5(CC)C=CCN6CC[C@@]43[C@@H]65)C2)C1	73.6% (active)
C[C@@]12CC[C@H]3c4ccc(O)cc4C[C@@H](CCCCCCCCCS(=O)CCCC(F)(F)C(F)(F)F)[C@H]3[C@@H]1CC[C@@H]2O (stereo partly specified)	109%
CC(=O)O[C@@]1(C(C)=O)CC[C@H]2[C@@H]3C[C@H](C)C4=CC(=O)CC[C@]4(C)[C@@H]3CC[C@@]21C	101%
CC(=O)O[C@]12CO[C@@H]1C[C@H](O)[C@]1(C)C(=O)[C@H](O)C3=C(C)[C@H](OC(=O)[C@H](O)[C@@H](NC(=O)OC(C)(C)C)c4ccccc4)C[C@](O)([C@H](OC(=O)c4ccccc4)C21)C3(C)C (stereo partly specified)	93% (active)
CCC1=CC2CN(C1)Cc1c([nH]c3ccccc13)[C@@](C(=O)OC)(c1cc3c(cc1OC)N(C)[C@H]1[C@@](O)(C(=O)OC)[C@H](OC(C)=O)[C@]4(CC)C=CCN5CC[C@@]31[C@H]54)C2 (stereo partly specified)	1.29% (active)
CC(=O)O[C@H]1C(=O)[C@@]2(C)C([C@H](OC(=O)c3ccccc3)[C@]3(O)C[C@H](OC(=O)[C@H](O)[C@@H](NC(=O)c4ccccc4)c4ccccc4)C(C)=C1C3(C)C)[C@]1(OC(C)=O)CO[C@@H]1C[C@H]2O (stereo partly specified)	119%
